# Measured values taken from PubChem BioAssay AID1159580 (chemical genetic matrix, 2015).
# Hit rate of the full screen: of about 5,500 compounds, about 2,000 (36%) were called active. About 18% were inconclusive and are not listed. The list shows a part of the results. A number with no mark means an inactive call. Rule as the data show it: active = normalized growth mostly below about 0.91 (no sharp cut-off); inconclusive = no clear call, values can overlap the other calls; inactive = mostly above about 0.92.
# Assay: chemical genetic growth profiling, strain panel (AID 1159580);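 also: tested at 20 µM; growth read once vehicle control cultures reached saturation at 30 °C; 1 = growth at the plate median or of vehicle wells; lower values mean less growth of the strain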
# Conditions: growth OD
structure (smiles),measurement,setting,value
O=C1CC(c2ccc(O)cc2)Oc2ccccc21 (stereo unspecified),normalized growth,"S. cerevisiae deletion strains, locus YAL013W, strain DEP1, hits give low values",0.894 (active)
same,normalized growth,"S. cerevisiae deletion strains, locus YBR021W, strain FUR4, hits give low values",0.896
same,normalized growth,"S. cerevisiae deletion strains, locus YBR229C, strain ROT2, hits give low values",0.918
same,normalized growth,"S. cerevisiae deletion strains, locus YCL029C, strain bik1, hits give low values",0.858 (active)
same,normalized growth,"S. cerevisiae deletion strains, locus YDL035C, strain GPR1, hits give low values",0.844 (active)
same,normalized growth,"S. cerevisiae deletion strains, locus YDL074C, strain BRE1, hits give low values",0.632 (active)
same,normalized growth,"S. cerevisiae deletion strains, locus YDL101C, strain DUN1, hits give low values",0.862 (active)
same,normalized growth,"S. cerevisiae deletion strains, locus YDL134C, strain PPH21, hits give low values",0.798 (active)
same,normalized growth,"S. cerevisiae deletion strains, locus YDL185W, strain tfp1, hits give low values",0.907
same,normalized growth,"S. cerevisiae deletion strains, locus YDL192W, strain arf1, hits give low values",0.818 (active)
same,normalized growth,"S. cerevisiae deletion strains, locus YDR101C, strain arx1, hits give low values",0.865 (active)
same,normalized growth,"S. cerevisiae deletion strains, locus YDR150W, strain NUM1, hits give low values",0.919
same,normalized growth,"S. cerevisiae deletion strains, locus YDR162C, strain NBP2, hits give low values",0.489 (active)
same,normalized growth,"S. cerevisiae deletion strains, locus YDR318W, strain mcm21, hits give low values",0.746 (active)
same,normalized growth,"S. cerevisiae deletion strains, locus YDR388W, hits give low values",0.897 (active)
same,normalized growth,"S. cerevisiae deletion strains, locus YDR502C, strain sam2, hits give low values",0.815 (active)
same,normalized growth,"S. cerevisiae deletion strains, locus YEL061C, strain CIN8, hits give low values",0.879 (active)
same,normalized growth,"S. cerevisiae deletion strains, locus YER110C, hits give low values",0.855 (active)
same,normalized growth,"S. cerevisiae deletion strains, locus YER155C, strain BEM2, hits give low values",0.769 (active)
same,normalized growth,"S. cerevisiae deletion strains, locus YER167W, strain BCK2, hits give low values",0.687 (active)
same,normalized growth,"S. cerevisiae deletion strains, locus YGL078C, strain dbp3, hits give low values",0.944
same,normalized growth,"S. cerevisiae deletion strains, locus YGL086W, strain mad1, hits give low values",0.848 (active)
same,normalized growth,"S. cerevisiae deletion strains, locus YGL248W, strain PDE1, hits give low values",0.795 (active)
same,normalized growth,"S. cerevisiae deletion strains, locus YGR078C, strain PAC10, hits give low values",0.694 (active)
same,normalized growth,"S. cerevisiae deletion strains, locus YGR135W, strain pre9, hits give low values",0.787 (active)
same,normalized growth,"S. cerevisiae deletion strains, locus YGR229C, strain SMI1, hits give low values",0.538 (active)
same,normalized growth,"S. cerevisiae deletion strains, locus YGR252W, strain gcn5, hits give low values",0.718 (active)
same,normalized growth,"S. cerevisiae deletion strains, locus YHR030C, strain SLT2, hits give low values",0.704 (active)
same,normalized growth,"S. cerevisiae deletion strains, locus YHR079C, strain IRE1 (second series), hits give low values",0.8 (active)
same,normalized growth,"S. cerevisiae deletion strains, locus YHR094C, strain hxt1, hits give low values",0.917 (active)
same,normalized growth,"S. cerevisiae deletion strains, locus YHR129C, strain ARP1, hits give low values",0.795 (active)
same,normalized growth,"S. cerevisiae deletion strains, locus YHR200W, strain rpn10, hits give low values",0.924
same,normalized growth,"S. cerevisiae deletion strains, locus YIL066C, strain RNR3, hits give low values",0.851 (active)
same,normalized growth,"S. cerevisiae deletion strains, locus YIL073C, strain SPO22, hits give low values",0.786
same,normalized growth,"S. cerevisiae deletion strains, locus YIL125W, strain kgd1, hits give low values",0.94
same,normalized growth,"S. cerevisiae deletion strains, locus YIR030C, strain dcg1, hits give low values",0.86 (active)
same,normalized growth,"S. cerevisiae deletion strains, locus YJL095W, strain BCK1, hits give low values",0.386 (active)
same,normalized growth,"S. cerevisiae deletion strains, locus YJL134W, strain LCB3, hits give low values",0.919 (active)
same,normalized growth,"S. cerevisiae deletion strains, locus YJL168C, strain set2, hits give low values",0.926 (active)
same,normalized growth,"S. cerevisiae deletion strains, locus YJL187C, strain SWE1 (second series), hits give low values",0.817 (active)
same,normalized growth,"S. cerevisiae deletion strains, locus YJR043C, strain POL32, hits give low values",0.76 (active)
same,normalized growth,"S. cerevisiae deletion strains, locus YJR075W, strain HOC1, hits give low values",0.755 (active)
same,normalized growth,"S. cerevisiae deletion strains, locus YKL009W, strain mrt4, hits give low values",0.976
same,normalized growth,"S. cerevisiae deletion strains, locus YKL068W, hits give low values",0.924 (active)
same,normalized growth,"S. cerevisiae deletion strains, locus YKL085W, strain MDH1 (second series), hits give low values",0.923 (active)
same,normalized growth,"S. cerevisiae deletion strains, locus YKL085W, strain MDH1, hits give low values",0.923 (active)
same,normalized growth,"S. cerevisiae deletion strains, locus YKL190W, strain CNB1, hits give low values",0.874 (active)
same,normalized growth,"S. cerevisiae deletion strains, locus YKR001C, strain vps1, hits give low values",0.598 (active)
same,normalized growth,"S. cerevisiae deletion strains, locus YLR039C, strain RIC1, hits give low values",0.479 (active)
same,normalized growth,"S. cerevisiae deletion strains, locus YLR058C, strain SHM2, hits give low values",0.829 (active)
same,normalized growth,"S. cerevisiae deletion strains, locus YLR102C, strain apc9, hits give low values",0.928
same,normalized growth,"S. cerevisiae deletion strains, locus YLR262C, strain YPT6, hits give low values",0.498 (active)
same,normalized growth,"S. cerevisiae deletion strains, locus YLR268W, strain sec22, hits give low values",0.784 (active)
same,normalized growth,"S. cerevisiae deletion strains, locus YLR330W, strain CHS5, hits give low values",0.82 (active)
same,normalized growth,"S. cerevisiae deletion strains, locus YLR342W, strain FKS1 (second series), hits give low values",0.563 (active)
same,normalized growth,"S. cerevisiae deletion strains, locus YLR371W, strain rom2, hits give low values",0.927
same,normalized growth,"S. cerevisiae deletion strains, locus YLR418C, strain cdc73, hits give low values",0.471 (active)
same,normalized growth,"S. cerevisiae deletion strains, locus YML016C, strain PPZ1, hits give low values",0.905 (active)
same,normalized growth,"S. cerevisiae deletion strains, locus YML032C, strain rad52, hits give low values",0.696 (active)
same,normalized growth,"S. cerevisiae deletion strains, locus YML124C, strain tub3, hits give low values",0.918 (active)
same,normalized growth,"S. cerevisiae deletion strains, locus YMR078C, strain ctf18, hits give low values",0.808 (active)
same,normalized growth,"S. cerevisiae deletion strains, locus YMR223W, strain ubp8, hits give low values",0.807 (active)
same,normalized growth,"S. cerevisiae deletion strains, locus YMR263W, strain SAP30, hits give low values",0.823 (active)
same,normalized growth,"S. cerevisiae deletion strains, locus YMR307W, strain GAS1, hits give low values",0.56 (active)
same,normalized growth,"S. cerevisiae deletion strains, locus YNL067W, strain RPL9B, hits give low values",0.81 (active)
same,normalized growth,"S. cerevisiae deletion strains, locus YNL128W, strain TEP1, hits give low values",0.923
same,normalized growth,"S. cerevisiae deletion strains, locus YNL153C, strain GIM3, hits give low values",0.837 (active)
same,normalized growth,"S. cerevisiae deletion strains, locus YNL233W, strain BNI4, hits give low values",0.73 (active)
same,normalized growth,"S. cerevisiae deletion strains, locus YNL250W, strain rad50, hits give low values",0.876 (active)
same,normalized growth,"S. cerevisiae deletion strains, locus YNL271C, strain bni1, hits give low values",0.915 (active)
same,normalized growth,"S. cerevisiae deletion strains, locus YNL298W, strain CLA4, hits give low values",0.903 (active)
same,normalized growth,"S. cerevisiae deletion strains, locus YNL307C, strain MCK1, hits give low values",0.176 (active)
same,normalized growth,"S. cerevisiae deletion strains, locus YNL322C, strain KRE1, hits give low values",0.9 (active)
same,normalized growth,"S. cerevisiae deletion strains, locus YNR052C, strain pop2, hits give low values",0.92
same,normalized growth,"S. cerevisiae deletion strains, locus YOL006C, strain TOP1, hits give low values",0.462 (active)
same,normalized growth,"S. cerevisiae deletion strains, locus YOL012C, strain htz1",0.38
same,normalized growth,"S. cerevisiae deletion strains, locus YOL147C, strain pex11, hits give low values",0.662 (active)
same,normalized growth,"S. cerevisiae deletion strains, locus YOR061W, strain CKA2, hits give low values",0.931
same,normalized growth,"S. cerevisiae deletion strains, locus YOR069W, strain VPS5, hits give low values",0.946
same,normalized growth,"S. cerevisiae deletion strains, locus YOR136W, strain idh2, hits give low values",0.92 (active)
same,normalized growth,"S. cerevisiae deletion strains, locus YOR144C, strain elg1, hits give low values",0.911 (active)
same,normalized growth,"S. cerevisiae deletion strains, locus YOR184W, strain ser1, hits give low values",0.465 (active)
same,normalized growth,"S. cerevisiae deletion strains, locus YOR316C, strain cot1, hits give low values",0.916 (active)
same,normalized growth,"S. cerevisiae deletion strains, locus YPL055C, strain LGE1, hits give low values",0.712 (active)
same,normalized growth,"S. cerevisiae deletion strains, locus YPL241C, strain CIN2, hits give low values",0.935
same,normalized growth,"S. cerevisiae deletion strains, locus YPR119W, strain clb2, hits give low values",0.89 (active)
same,normalized growth,"S. cerevisiae deletion strains, locus YPR141C, strain kar3, hits give low values",0.923
same,normalized growth,"S. cerevisiae deletion strains, locus YPR163C, strain tif3, hits give low values",0.451 (active)
same,normalized growth,"S. cerevisiae deletion strains, locus YPR167C, strain met16, hits give low values",0.93
same,normalized growth,"S. cerevisiae deletion strains, strain wtn01, hits give low values",0.807 (active)
same,normalized growth,"S. cerevisiae strains, strain wild type, hits give low values",0.838 (active)
